hcDAF12 agonist: activates DAF-12 receptor from parasite H. contortus; HEK293 hcDAF-12 lit1-tk-luc reporter, luminescence; 0% DMSO, 100% Δ7-dafachronic acid; activation, % at 6.8 µM; hit rate 1.4% among 370,000; AID 652067;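 active means activation above the mean of all tested compounds plus 3 SD, cut at about 5.5% in these data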;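 further: 100% = response to 3 µM Δ7-dafachronic acid high control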
ssDAF12 agonist: S. stercoralis DAF-12 activation, primary screen; HEK293 ssDAF-12/GRIP1 lit1-tk-luc reporter, luminescence; % of 3 µM dafachronic acid response; activation, % at 6.8 µM; hit rate 1% among 370,000; AID 652126;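 active means activation above the mean over all tested compounds plus 3 SD, cut at about 0.9% in these data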;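 further: 0% = DMSO-only wells and 100% = 3 µM delta7-dafachronic acid wells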
SMARCA2 activ: increases SMARCA2 function in MMTV reporter cells; hit rate 1% among 370,000; AID 652017; MG213 cells, MMTV-luciferase reporter, dexamethasone, overnight; activation, % at 9.1 µM; in the data active means activation above about 7.8%;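 further: 0% = vehicle wells and 100% = reference activator wells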
DAX1 StAR inh: blocks DAX1 repression of SF-1 activated StAR promoter | HEK293T StAR-luciferase reporter, SF-1/DAX-1 repression relief | inhibition, % at 6.8 µM | hit rate 1.1% among 370,000;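 active means inhibition above the mean over all tested compounds plus 3 SD, cut at about 3.6% in these data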;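 further: 0% = DAX-1 cells with DMSO and 100% = cells lacking DAX-1 with DMSO; higher inhibition means more luminescence from relief of DAX-1 repression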
hgDAF12 agonist: hgDAF-12 agonism, primary luciferase screen | HEK293 GAL4-hgDAF12 UAS-luciferase reporter, agonist luminescence; normalized to butyrate control | activation, % at 6.8 µM | hit rate 1.8% among 370,000;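 active means activation above a cutoff set at the mean of all screened compounds plus 3 SD, cut at about 10% in these data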;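 further: 0% = DMSO wells and 100% = sodium butyrate wells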
* = called active by the depositor. Sampled rows, rich in hits. Any-hit rate of the full collection: about 4.2%.

Results for Cc1ccc(-c2cc(C(=O)NC3=NCCS3)c3ccccc3n2)cc1C ?
hcDAF12 agonist: 4; ssDAF12 agonist: 0; SMARCA2 activ: 0; DAX1 StAR inh: 1; hgDAF12 agonist: 11*

How did S=C(c1ccc(-c2ccc(Br)cc2)o1)N1CCOCC1 do in these assays?
hcDAF12 agonist: 3; ssDAF12 agonist: 0; SMARCA2 activ: 0; DAX1 StAR inh: 2; hgDAF12 agonist: 12*

Results for CCCc1cc(C(=O)Nc2ccc(F)cc2F)no1 ?
hcDAF12 agonist: 1; ssDAF12 agonist: 0; SMARCA2 activ: 2; DAX1 StAR inh: 1; hgDAF12 agonist: 13*

What do the screens show for `COc1ccccc1N1CCN(/N=C/c2cccc(O)c2)CC1`?
hcDAF12 agonist: 4; ssDAF12 agonist: 0; SMARCA2 activ: 4; DAX1 StAR inh: 1; hgDAF12 agonist: 12*

Results for COc1ccc(OCC(=O)Nc2c(Cl)ccc3nsnc23)cc1 ?
hcDAF12 agonist: 6.2*; ssDAF12 agonist: -1; SMARCA2 activ: -3; DAX1 StAR inh: -1; hgDAF12 agonist: 0

How did COC(=O)[C@]12C[C@H](CC(=O)N3CCC(c4ccccc4)CC3)C(=O)N(Cc3ccc4c(c3)OCO4)C1=C[C@H](COCc1ccccc1)O[C@@H]2C do in these assays?
hcDAF12 agonist: 1; ssDAF12 agonist: -1; SMARCA2 activ: -1; DAX1 StAR inh: 0; hgDAF12 agonist: 0

How did O=c1ccn(C2CC(O)C(COC(c3ccccc3)(c3ccccc3)c3ccccc3)O2)c(=O)[nH]1 (stereo not drawn) do in these assays?
hcDAF12 agonist: -1; ssDAF12 agonist: -1; SMARCA2 activ: -4; DAX1 StAR inh: 0; hgDAF12 agonist: 1

Results for O=C(O)c1ccc(-c2noc(-c3cccc(C(F)(F)F)c3)n2)cc1 ?
hcDAF12 agonist: 1; ssDAF12 agonist: -1; SMARCA2 activ: 2; DAX1 StAR inh: 1; hgDAF12 agonist: 3

Results for N#C/C(=C(/O)CSc1nnc(Cc2cccs2)n1C1CCCCC1)c1nc2ccccc2[nH]1 ?
hcDAF12 agonist: 7.1*; ssDAF12 agonist: 1; SMARCA2 activ: -2; DAX1 StAR inh: 0; hgDAF12 agonist: -1

What do the screens show for `COc1ccc(C)cc1Nc1n[n+](-c2ccccc2)c(-c2ccc(SC)cc2)s1`?
hcDAF12 agonist: 2; ssDAF12 agonist: 0; SMARCA2 activ: 3; DAX1 StAR inh: 0; hgDAF12 agonist: 12*

What do the screens show for `COC(=O)c1n[nH]c2ccccc12`?
hcDAF12 agonist: 6.2*; ssDAF12 agonist: 1.0*; SMARCA2 activ: 2; DAX1 StAR inh: 1; hgDAF12 agonist: 2

What do the screens show for `CC(C)CNc1ncnc2c1ncn2[C@H]1CN(CCc2ccccc2)C[C@@H](CO)O1`?
hcDAF12 agonist: -1; ssDAF12 agonist: -1; SMARCA2 activ: -5; DAX1 StAR inh: -2; hgDAF12 agonist: 1

How did COc1cccc(C(=O)Nc2cccc3ccccc23)c1OC do in these assays?
hcDAF12 agonist: -1; ssDAF12 agonist: -1; SMARCA2 activ: -2; DAX1 StAR inh: 0; hgDAF12 agonist: 1

What do the screens show for `COc1cccc(NC(=O)c2cccs2)c1`?
hcDAF12 agonist: 5; ssDAF12 agonist: -1; SMARCA2 activ: 3; DAX1 StAR inh: 1; hgDAF12 agonist: 13*

Results for Cc1ccn2cc(-c3cccc(NC(=O)c4cccs4)c3)nc2c1 ?
hcDAF12 agonist: -1; ssDAF12 agonist: -1; SMARCA2 activ: 3; DAX1 StAR inh: 0; hgDAF12 agonist: 11*

Results for Cn1c(N)c(C(=O)Nc2ccccc2)c(=O)[nH]c1=O ?
hcDAF12 agonist: -2; ssDAF12 agonist: -1; SMARCA2 activ: -1; DAX1 StAR inh: 1; hgDAF12 agonist: -1

How did Cc1cc(C2=NNC(=NC3CC3)SC2)c(C)n1Cc1ccco1 do in these assays?
hcDAF12 agonist: -10; ssDAF12 agonist: -4; SMARCA2 activ: -11; DAX1 StAR inh: -4; hgDAF12 agonist: -21

Results for COc1ccc(CCN2CCCC(CN(C)C(=O)c3cc(C)oc3C)C2)cc1 (stereo not drawn) ?
hcDAF12 agonist: 4; ssDAF12 agonist: 1; SMARCA2 activ: 7.8*; DAX1 StAR inh: 2; hgDAF12 agonist: 11*

What do the screens show for `COCCCNC(=O)CNC(=S)N(Cc1ccc(F)cc1)C1CCCCC1`?
hcDAF12 agonist: 4; ssDAF12 agonist: 1.2*; SMARCA2 activ: -3; DAX1 StAR inh: 1; hgDAF12 agonist: 2

Results for CCCCn1c(N)c(N(CC)C(=O)C2=COCCO2)c(=O)[nH]c1=O ?
hcDAF12 agonist: 0; ssDAF12 agonist: 0; SMARCA2 activ: -1; DAX1 StAR inh: 3.9*; hgDAF12 agonist: 2

How did CN(N=Nc1ccc([N+](=O)[O-])cc1)c1ccccc1 do in these assays?
hcDAF12 agonist: 2; ssDAF12 agonist: 6.2*; SMARCA2 activ: 0; DAX1 StAR inh: 2; hgDAF12 agonist: 7

How did O=C(COc1ccccc1)Nc1nccs1 do in these assays?
hcDAF12 agonist: 3; ssDAF12 agonist: 0; SMARCA2 activ: 2; DAX1 StAR inh: 4; hgDAF12 agonist: 6

Results for C(#CC1=CCCCC1)CNCC1CC1 ?
hcDAF12 agonist: -1; ssDAF12 agonist: -1; SMARCA2 activ: 1; DAX1 StAR inh: 0; hgDAF12 agonist: 6

Results for Cc1ccccc1NC(=O)c1ccc2c(c1)N(C)CCS2 ?
hcDAF12 agonist: 2; ssDAF12 agonist: -1; SMARCA2 activ: 1; DAX1 StAR inh: 3.6*; hgDAF12 agonist: 12*

What do the screens show for `Cc1ccc(Cl)cc1NC(=O)COc1ccccc1`?
hcDAF12 agonist: 1; ssDAF12 agonist: 0; SMARCA2 activ: 0; DAX1 StAR inh: 0; hgDAF12 agonist: 2

Results for Cc1ccc(-n2c(SCC(=O)Nc3ccc(S(=O)(=O)Nc4cc(C)nc(C)n4)cc3)nnc2-c2ccncc2)cc1 ?
hcDAF12 agonist: -1; ssDAF12 agonist: -2; SMARCA2 activ: -2; DAX1 StAR inh: 0; hgDAF12 agonist: 3

Results for O=C(CSc1ccccc1)Nc1ccc(N2CCOCC2)c(F)c1 ?
hcDAF12 agonist: 1; ssDAF12 agonist: 0; SMARCA2 activ: 4; DAX1 StAR inh: 4.4*; hgDAF12 agonist: 5

Results for COC(=O)c1sccc1NC(=O)c1ccc(C)cc1 ?
hcDAF12 agonist: 3; ssDAF12 agonist: 0; SMARCA2 activ: -4; DAX1 StAR inh: 0; hgDAF12 agonist: 2

Results for COc1cccc(C#Cc2c(CO)[nH]c3ccccc23)c1 ?
hcDAF12 agonist: 6.2*; ssDAF12 agonist: 1; SMARCA2 activ: 2; DAX1 StAR inh: 0; hgDAF12 agonist: 1

How did CC(=O)c1ccc(NC(=O)N2CCc3ccccc3C2)cc1 do in these assays?
hcDAF12 agonist: 0; ssDAF12 agonist: -1; SMARCA2 activ: 2; DAX1 StAR inh: -3; hgDAF12 agonist: 3

What do the screens show for `Nc1cc(C(F)(F)F)ccc1Nc1ccccc1`?
hcDAF12 agonist: 1; ssDAF12 agonist: 0.9*; SMARCA2 activ: 3; DAX1 StAR inh: 0; hgDAF12 agonist: 1

How did COc1ccc2nc(NC(C)=O)sc2c1 do in these assays?
hcDAF12 agonist: 2; ssDAF12 agonist: 0; SMARCA2 activ: 7; DAX1 StAR inh: 1; hgDAF12 agonist: 12*

How did c1ccc(-c2csc3ncn4nnnc4c23)cc1 do in these assays?
hcDAF12 agonist: -1; ssDAF12 agonist: 1.0*; SMARCA2 activ: -2; DAX1 StAR inh: 1; hgDAF12 agonist: 1

Assay outcomes (PubChem BioAssay)
